The full list was thinned out, with hits kept by preference.
TDP1 cell CPT: DT40-hTDP1 cell growth loss with CPT | Potency, µM (titrated, usually from 46.2 µM), without a hit: top-dose activity change, negative = growth inhibition, actives largely listed as inhibitors | AID 686979 | chicken DT40 Tdp1-/-;hTDP1 cells + 20 nM CPT, ATP luminescence, 48 h | 420,000 compounds, 12% hits; also: potency is read from the fitted curve at half-maximal effect; nearly all actives have a fitted effect of over 55% in size
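Chicken DT40 Tdp1-/- cells stably complemented with human TDP1 were seeded at 400 cells/well in medium containing 20 nM camptothecin, exposed to pin-transferred compounds, and grown at 37 °C for at least 48 hr. Viability was read as ATP luminescence.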
ALOX12 inh: inhibitors of human 12S-lipoxygenase ALOX12; purified 12hLO, xylenol orange hydroperoxide absorbance; Potency, µM (doses to about 108 µM), without a hit: top-dose activity change, negative = inhibition, most hits filed as inhibitors; AID 1671190; 580,000 compounds, 1.1% hits; P18054; also: potency is read from the fitted curve at half-maximal effect
Target sequence (P18054 whole entry, looked up): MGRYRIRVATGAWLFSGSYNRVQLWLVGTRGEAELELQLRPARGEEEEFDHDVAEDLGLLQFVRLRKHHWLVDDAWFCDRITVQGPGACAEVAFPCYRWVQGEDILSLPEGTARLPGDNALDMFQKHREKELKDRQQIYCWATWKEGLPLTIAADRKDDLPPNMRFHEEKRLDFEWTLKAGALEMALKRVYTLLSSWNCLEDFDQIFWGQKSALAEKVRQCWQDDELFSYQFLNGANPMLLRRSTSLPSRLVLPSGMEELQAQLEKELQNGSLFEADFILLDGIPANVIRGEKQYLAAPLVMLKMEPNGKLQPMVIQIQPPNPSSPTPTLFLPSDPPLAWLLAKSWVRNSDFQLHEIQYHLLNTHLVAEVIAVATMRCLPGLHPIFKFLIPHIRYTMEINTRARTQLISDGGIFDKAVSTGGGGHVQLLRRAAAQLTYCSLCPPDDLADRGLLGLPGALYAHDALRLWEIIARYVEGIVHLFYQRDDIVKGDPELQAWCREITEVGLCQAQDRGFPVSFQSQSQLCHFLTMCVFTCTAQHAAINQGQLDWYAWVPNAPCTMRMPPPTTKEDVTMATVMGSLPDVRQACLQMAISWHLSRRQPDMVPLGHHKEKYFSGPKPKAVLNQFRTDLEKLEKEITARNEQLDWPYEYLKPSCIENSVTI
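Purified human 12hLO at 150 nM in 25 mM Hepes, 0.01% Triton X-100, pH 7.0, preincubated 15 min at room temperature with compound. Reaction started with 40 uM arachidonic acid, 30 min at room temperature. Hydroperoxide measured by Fe-xylenol orange, 573/405 nm absorbance ratio.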
IL1B secr inh: blocks inflammasome-driven IL-1 beta release | THP-1 LPS/ATP IL-1B secretion, AlphaLISA, 16 h; hits give low values | AID 743279 | 360,000 compounds, 4.7% hits | activity change, % at 57.5 µM; in the data active = activity change below about -50%; inconclusive = mostly about -30% to -49%
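THP-1 cells pretreated 1 hr with compounds (up to 57.5 uM final), then stimulated with LPS (250 ng/mL final) plus ATP (1.25 mM final); secreted IL-1B measured by AlphaLISA after 16 hr, decreased signal indicating inhibition.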
HT1080 IDH1KD tx: HT-1080 IDH1 knockdown cell toxicity (counter line). 360,000 compounds, 2% hits. AID 686971. HT-1080 IDH1 knockdown viability, ATP luminescence, 48 h. Potency, µM (series often up to 46.1 µM), inactives show at the top dose activity, negative = toxicity, hits mostly cytotoxic;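 also: potency is read from the fitted curve at half-maximal effect; 0% = DMSO wells and -100% = cell-free medium wells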
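IDH1KD HT-1080 cells, 750/well, RPMI + 5% FBS; compound pinned after 2 h settling; 48 h, 37 °C; CellTiter-Glo luminescence; % activity normalised to DMSO and no-cell wells; curves fitted, classed by r2 and efficacy.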
TDP1 cell noCPT: qHTS for Inhibitors of human tyrosyl-DNA phosphodiesterase 1 (TDP1): qHTS in cells in absence of CPT; DT40 Tdp1-/- hTDP1 cells, no CPT, ATP luminescence, 48 h; 420,000 compounds, 15% hits; AID 686978, 2013; Potency, µM (series often up to 46.2 µM), without a hit: top-dose activity change, negative = growth inhibition, hits mostly inhibitors; also: potency is read from the fitted curve at half-maximal effect; nearly all actives have a fitted effect of over 55% in size
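Chicken DT40 Tdp1-/- cells complemented with human TDP1, screened without camptothecin (DMSO vehicle only), 400 cells/well. Compounds pin-transferred, cells incubated at 37 °C for at least 48 hr. Growth read as ATP-dependent luminescence (CellTiter-Glo, 30 min at RT).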
HT1080-NT tox: kills 2HG-producing HT-1080-NT fibrosarcoma cells; AID 686970; 360,000 compounds, 1.6% hits; Potency, µM (series often up to 46.1 µM), inactives show at the top dose activity, negative = less viability, most hits filed as cytotoxic; HT-1080-NT fibrosarcoma viability, CellTiter-Glo ATP luminescence, 48 h;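 also: NT is the 2HG producing partner of a matched IDH1 knockdown line; potency is read from the fitted curve at half-maximal effect; 0% = DMSO-treated cells and -100% = media-only wells without cells; nearly all actives have a fitted effect of over 55% in size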
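HT-1080-NT; 750 cells/well; 5% FBS RPMI; 48 h compound, 37 degrees C; CellTiter-Glo luminescence; curve fitting and curve-class assignment.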
Active calls of the source: *; i = inactive; ? = inconclusive; . = no result given; ! = not confirmed by another sample; [ ] = another dose, or the depositor's remark. Unless noted, calls follow the shape of the dose curve; as a rule, active = well fitted curve in the direction sought with a large enough effect; inconclusive = small, poorly fitted or top-dose-only effect, or another doubt; inactive = no such curve, though single readings can be large; an effect the other way counts as inactive or inconclusive. Unless noted, % is scaled to controls: 0 for no effect and ±100 for the full control effect.

SMILES	TDP1 cell CPT	ALOX12 inh	IL1B secr inh	HT1080 IDH1KD tx	TDP1 cell noCPT	HT1080-NT tox
COc1ccc(-c2nc3ccc(Br)cn3c2CC(=O)N2CCCC2)cc1OC	-20%	0%	4	4%	?	18%
COc1ccc(S(=O)(=O)NC[C@H]2C[C@@H]3CCN2C[C@@H]3CN2CCC(Cc3ccccc3)CC2)cc1	.	20µM*	.	.	.	.
COc1ccc(C(Nc2cccc([N+](=O)[O-])c2)P(=O)(OC(C)C)OC(C)C)cc1 (configuration not stated)	16µM*	0%	-12	-17%	16µM*	-26%
CC(C)OP(=O)(OC(C)C)C(Nc1ccccc1)c1ccccc1C(F)(F)F (configuration not stated)	?	-7%	-12	-8%	?	-6%
O=c1[nH]sc2cc(F)ccc12	1.8µM*	40µM*	-108*	?	2.3µM*	?
CN(C)CCCC(=O)N1C2CCC1CN(Cc1cccnc1)C2	.	-23%[6.33 µM]	.	.	.	.
Cc1cccc(CCNCc2cc3cccc(C)c3[nH]c2=O)c1	8.2µM*	0%	-29	?	13µM*	-14%
COc1cc2c(cc1Oc1ccccc1)NC(=O)C21CCN(Cc2nccn2C)CC1	.	15%[176 µM]	.	.	.	.
CCOC(=O)C1=C(CN2CCN(c3ccc(C)cc3C)CC2)NC(=O)NC1c1ccc(OC)cc1 (configuration not stated)	?	45µM*	.	.	?	.
CC(=O)O[C@H]1C[C@H](O[C@H]2[C@@H](O)C[C@H](O[C@H]3[C@@H](O)C[C@H](OC4CC[C@@]5(C)C(CC[C@@H]6[C@@H]5CC[C@]5(C)[C@@H](C7=CC(=O)OC7)[C@@H](O)C[C@]65O)C4)O[C@@H]3C)O[C@@H]2C)O[C@H](C)[C@H]1O[C@@H]1O[C@H](CO)[C@@H](O)[C@H](O)[C@H]1O (some centres not stated)	3.3µM*	11%	.	.	2.4µM*	.
COc1ccc(-c2cn(C[C@H]3CC4CCN3C[C@@H]4C(=O)NCc3ccc(F)cc3)nn2)cc1 (some centres not stated)	.	-1%	.	.	.	.
COc1ccc(CCN(C)Cc2ccncc2)cc1OC	-13%	?	18	12%	-17%	18%
Cc1c(NC(=O)Nc2cccc(C(F)(F)F)c2)sc2nc3n(c(=O)c12)CCC(C)CC3 (configuration not stated)	13µM*	-19%	.	.	18µM*	.
CCCCCn1c(=O)c(C(=O)Nc2ccccc2)c(O)c2ccccc21	4.1µM*	-2%	20	6%	5.2µM*	7%
O=C1NC2C(O)C(O)C(O)C(O)C2c2cc3c(c(O)c21)OCO3 (configuration not stated)	0.16µM*	2%	-103*	0.23µM*	0.073µM*	0.46µM*
CN(CC1COc2ccccc2O1)c1nc(-c2cccnc2)nc2ccccc12 (configuration not stated)	21µM*	0%	?	-3%	23µM*	-15%
CN(N=Cc1ccc([N+](=O)[O-])cc1)c1ccccn1	?	?	-58*	12%	?	14%
O=C(Cc1cccs1)N1Cc2ccccc2-n2nncc2C1	-15%	40µM*	84	7%	?	0%
CCOc1cc(C2NCc3ccccc3-n3cccc32)ccc1O (configuration not stated)	23µM*	0%	-57*	-6%	?	-11%
Clc1ccc2c(c1)C(c1ccccc1Cl)=NCc1nnc(N3CCN(CCOc4ccccc4)CC3)n1-2	21µM*	-28%	?	?	16µM*	?
CCOC(=O)c1ccc(NC(=O)c2nc[nH]c2C(=O)NCCNC(=O)c2[nH]cnc2C(=O)Nc2ccc(C(=O)OCC)cc2)cc1	2.9µM*	-4%	13	1%	3.7µM*	0%
O=C1NCCOC(=O)[C@H](Cc2ccc(F)cc2)CC/C=C/C[C@H]1CC(=O)N(CCO)Cc1ccccc1	?	-26%	-6	-4%	?	-1%
N#Cc1cccc(NC(=O)NC[C@H]2C[C@@H]3CCN2C[C@@H]3CN2CCN(c3ccccc3)CC2)c1	.	5%	.	.	.	.
O=C(COc1ccc(S(=O)(=O)N2CCCCC2)cc1)N1CCN(Cc2ccccc2)CC1	?	0%	9	-1%	?	1%
CN(C(=O)c1cn(Cc2ccccc2)c2ccccc12)C1CCS(=O)(=O)C1 (configuration not stated)	.	16%	.	.	.	.
SMILES	TDP1 cell CPT	ALOX12 inh	IL1B secr inh	HT1080 IDH1KD tx	TDP1 cell noCPT	HT1080-NT tox
CN(C)c1ccc(-[n+]2c(-c3ccccc3)cc(-c3ccccc3)cc2-c2ccccc2)cc1	0.33µM*	-21%	-92*	2.6µM*	0.41µM*	10µM*
CC1CCCC(C)N1c1nnc(NC(=O)Cn2c(=O)oc3ccccc32)s1 (configuration not stated)	-20%	-10%	11	1%	13µM*	-4%
Cc1nc(-c2ccc(N(C)C)cc2)cc([C@H]2CN3CC[C@H]2C[C@@H]3CNC(=O)C2CC2)n1	.	74%[176 µM]	.	.	.	.
CCCCOCCCN1C(C)=CC(=C2C(=O)NC(=S)NC2=O)C=C1C	-1%	-10%	-4	8%	18%	11%
O=c1[nH]c(=O)n(Cc2ccc(F)cc2)c(O)c1/C=N/Nc1ccccc1	18%	?	10	2.3µM*	-14%	2.3µM*
CC(C)C(=O)c1cn(Cc2ccc(C#N)cc2)c2ccccc12	29µM*	-6%	-10	-28%	?	-3%
Cc1cccc(C)c1-n1nnnc1C(c1cc2ccccc2o1)N1CCC(n2c(=O)[nH]c3ccccc32)CC1 (configuration not stated)	1.5µM*	-29%	-23	?	1.3µM*	?
CC(=O)Nc1ccc(OC[C@](C)(O)C(=O)Nc2ccc([N+](=O)[O-])c(C(F)(F)F)c2)cc1	.	-18%[57.4 µM]	.	.	.	.
